The results in this text go back to PubChem BioAssay (NCATS).

Several values for one entry are separate records, joined by “and”; a condition that tells them apart may be missing. Identical values can stand only once. Unmarked numbers belong to inactive results. Records with an inconclusive call do not appear. Activity calls are given as the source filed them. Unless noted, calls come from the whole dose curve; as a rule, active = well fitted curve in the direction sought with a large enough effect; inconclusive = small, poorly fitted or top-dose-only effect, or another doubt; inactive = no such curve, though single readings can be large; an effect the other way counts as inactive or inconclusive.

Assay [1] can be described thus: qHTS assay for environmental chemicals that activate the Aryl hydrocarbon Receptor (AhR) signaling pathway (AID 651777). For activation: % of control where 0% means no effect. Note: nearly all actives have a fitted effect of over 15% in size. Note: potency is the fitted concentration of half-maximal effect. The conditions noted are these: 1A2-DRE human hepatoma cells, luciferase, 24 h; activation: active compounds read high. The method in brief:
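Quantitative HTS in stably transfected human liver-derived cells whose luciferase gene sits downstream of the CYP1A2 promoter and dioxin response element. After 24 hr exposure at 37 C, One-Glo luminescence was measured.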
(In general: qHTS replaces the single test concentration by a dilution series.)

The target of assay [2] is Tumor necrosis factor (Homo sapiens) (UniProt P01375). Kind of assay: qHTS assay to identify small molecules that stimulate Tumor Necrosis Factor-alpha (TNF-alpha) secretion (AID 651757; active = well fitted curve in the direction sought with a large enough effect in the signal ratio; the % refers to the signal ratio; note: 0% is about no effect). The method in brief:
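Secreted TNF-alpha from compound-treated THP-1 cells (17 hrs, 37 C) was quantified with a homogeneous time-resolved fluorescence antibody assay.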

The target in assay [3] is Nuclear receptor ROR-gamma (Homo sapiens) (UniProt P51449). Kind of assay: qHTS assay for small molecule antagonists of the retinoid-related orphan receptor gamma (ROR-gamma) signaling pathway (AID 651802). Note: nearly all actives have a fitted effect of over 60% in size. Note: potency is the fitted concentration of half-maximal effect. Put shortly: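 Antagonism is scored as a fall in luminescence from a RORE-luciferase reporter in CHO cells expressing ROR under a TET-inducible promoter, measured 16hr after doxycycline induction in the presence of compound.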

A short description of assay [4]: qHTS for small molecule inhibitors of Yes1 kinase: Counter Assay (AID 686950).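 Note: no kinase present so only ADP-Glo detection of a fixed ADP amount is tested; luminescence from ADP-Glo reporting ADP in a fixed ATP and ADP mixture; series mostly up to about 77 µM; 0% = DMSO wells with ATP plus ADP and -100% = ATP-only wells without ADP.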 The method in brief:
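Luminescence read-out from ADP-Glo quantifies a fixed ADP amount (0.02 mM ADP with 0.08 mM ATP) after 60 min at room temperature; signal is normalized between DMSO wells with ATP/ADP and with 0.1 mM ATP alone.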

The target in assay [5] is Tyrosine-protein kinase Yes (Homo sapiens) (UniProt P07947). As to the kind of experiment: qHTS for small molecule inhibitors of Yes1 kinase: Primary Screen (AID 686947). Note: nearly all actives have a fitted effect of over 60% in size. Note: potency is the fitted concentration of half-maximal effect. Put shortly:
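ADP-Glo luminescence readout; final 4 nM Yes1, 0.1 mM ATP, 0.3 mg/mL poly(E4Y), Tris pH 7.5, MgCl2, DTT, Brij-35. 20 min compound preincubation, 60 min reaction at RT. Normalized to DMSO wells with and without enzyme.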

In assay [6] the target is Peroxisome proliferator-activated receptor alpha (Homo sapiens) (UniProt Q07869). As to the kind of experiment: qHTS assay for small molecule agonists of the peroxisome proliferator-activated receptor alpha (PPARalpha) signaling pathway (AID 651778). Note: % of control where 0% means no effect. The following applies: PathHunter PPARalpha complementation, chemiluminescence, 6 h; max response: active compounds read high. The method in brief: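 Chemiluminescence from complemented enzyme reported PPARalpha activation in cells after 6 hr of compound treatment at 37 C. The detection reagent was incubated for 60 min at room temperature, and compounds were scored as agonists.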

In assay [7] the target is Arylsulfatase A (Homo sapiens) (UniProt P15289). As to the kind of experiment: qHTS screen for enhancers of Arylsulfatase A (ASA1): LOPAC Validation Assay (AID 720538). The following applies: outcome: dose series up to 57.5 µM. Put shortly: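 Cell-based enhancement test: residual ASA activity in SV40-transformed I179S patient fibroblasts is measured by pNCS turnover (0.5mM final, 14h, room temperature) following 48h compound incubation; higher fluorescence indicates activation.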

The nature of assay [8]: qHTS for compounds that reverse cellular toxicity of Amyloid beta (A-beta) peptide in yeast: LOPAC Validation Assay (AID 720559).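 Note: plate controls were DMSO for no effect and equimolar ferric chloride plus clioquinol rescue for full effect.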 The method in brief: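 Here, A-beta-toxic yeast grow with test compounds at 30 C for 48 hr before optical density at 600 nm is recorded; data are normalized against DMSO and the FeCl3-clioquinol control.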
The nature of assay [9]: qHTS for Activators of Parkin Expression: LOPAC Validation Assay (NLuc Reporter) (AID 720572;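 note: 0% = DMSO and 100% = positive control compound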). Put shortly: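 Parkin promoter-driven FLuc/NLuc neuronal reporter cells; 24 h plating, 7-pt dose response, 24 h at 37 C/5% CO2; FLuc then NanoLuc reagent, 10 min each, luminescence; DMSO/positive control normalized.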

Sequence of Nuclear receptor ROR-gamma (Homo sapiens) (P51449 whole entry, looked up): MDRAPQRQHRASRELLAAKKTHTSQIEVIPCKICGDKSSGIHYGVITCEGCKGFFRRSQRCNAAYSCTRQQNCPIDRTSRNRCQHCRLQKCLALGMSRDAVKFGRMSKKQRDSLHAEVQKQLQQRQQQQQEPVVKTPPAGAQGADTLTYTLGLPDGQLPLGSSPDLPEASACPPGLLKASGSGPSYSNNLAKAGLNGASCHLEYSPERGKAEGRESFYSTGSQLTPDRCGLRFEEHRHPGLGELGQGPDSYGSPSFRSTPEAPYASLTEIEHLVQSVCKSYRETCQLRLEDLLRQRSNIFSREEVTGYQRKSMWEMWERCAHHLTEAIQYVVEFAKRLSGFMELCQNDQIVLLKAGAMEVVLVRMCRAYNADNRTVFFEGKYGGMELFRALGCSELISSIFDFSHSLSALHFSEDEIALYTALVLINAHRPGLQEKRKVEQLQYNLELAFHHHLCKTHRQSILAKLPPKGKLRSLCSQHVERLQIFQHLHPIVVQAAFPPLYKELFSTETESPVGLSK
Sequence of Peroxisome proliferator-activated receptor alpha (Homo sapiens) (Q07869 whole entry, looked up): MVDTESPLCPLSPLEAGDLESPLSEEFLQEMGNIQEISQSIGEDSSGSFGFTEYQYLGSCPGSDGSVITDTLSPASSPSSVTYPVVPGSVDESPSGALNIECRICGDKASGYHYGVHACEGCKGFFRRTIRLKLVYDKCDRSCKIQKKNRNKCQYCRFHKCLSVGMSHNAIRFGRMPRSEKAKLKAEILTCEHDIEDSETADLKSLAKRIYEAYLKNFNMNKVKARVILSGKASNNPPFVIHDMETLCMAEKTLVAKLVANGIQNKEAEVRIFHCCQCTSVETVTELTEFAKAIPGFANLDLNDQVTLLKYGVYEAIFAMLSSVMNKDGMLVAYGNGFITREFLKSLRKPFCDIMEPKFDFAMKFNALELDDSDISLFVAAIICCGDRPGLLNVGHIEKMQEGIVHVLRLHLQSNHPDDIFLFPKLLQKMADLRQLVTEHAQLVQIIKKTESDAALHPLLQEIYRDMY
Sequence of Arylsulfatase A (Homo sapiens) (P15289 whole entry, looked up): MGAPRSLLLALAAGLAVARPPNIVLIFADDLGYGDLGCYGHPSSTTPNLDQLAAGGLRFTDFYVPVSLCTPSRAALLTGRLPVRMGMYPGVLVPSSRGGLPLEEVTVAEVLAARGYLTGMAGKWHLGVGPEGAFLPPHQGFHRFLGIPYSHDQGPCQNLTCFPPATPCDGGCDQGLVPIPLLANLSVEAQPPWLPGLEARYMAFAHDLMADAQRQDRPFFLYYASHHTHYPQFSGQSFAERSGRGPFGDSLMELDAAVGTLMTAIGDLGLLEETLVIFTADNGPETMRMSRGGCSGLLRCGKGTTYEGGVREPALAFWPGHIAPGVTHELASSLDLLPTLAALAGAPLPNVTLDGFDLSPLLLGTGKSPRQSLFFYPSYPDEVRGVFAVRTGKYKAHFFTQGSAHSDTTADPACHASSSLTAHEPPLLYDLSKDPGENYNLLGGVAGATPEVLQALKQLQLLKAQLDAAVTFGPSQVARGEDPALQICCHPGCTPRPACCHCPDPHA
Sequence of Tyrosine-protein kinase Yes (Homo sapiens) (P07947 whole entry, looked up): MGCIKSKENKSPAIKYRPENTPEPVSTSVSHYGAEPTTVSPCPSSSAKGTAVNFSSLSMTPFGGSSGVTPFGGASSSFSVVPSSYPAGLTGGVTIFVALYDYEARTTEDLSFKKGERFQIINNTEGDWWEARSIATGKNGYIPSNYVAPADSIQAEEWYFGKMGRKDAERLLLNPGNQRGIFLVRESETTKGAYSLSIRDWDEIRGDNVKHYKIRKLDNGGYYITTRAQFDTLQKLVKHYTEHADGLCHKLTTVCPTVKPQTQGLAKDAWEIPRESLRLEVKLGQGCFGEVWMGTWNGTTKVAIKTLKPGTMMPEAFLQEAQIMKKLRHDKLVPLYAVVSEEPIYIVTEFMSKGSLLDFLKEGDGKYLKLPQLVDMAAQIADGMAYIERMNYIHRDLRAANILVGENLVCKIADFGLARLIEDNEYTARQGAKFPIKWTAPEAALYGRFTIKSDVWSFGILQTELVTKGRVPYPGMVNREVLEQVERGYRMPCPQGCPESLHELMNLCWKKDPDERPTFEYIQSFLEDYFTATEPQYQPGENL
Sequence of Tumor necrosis factor (Homo sapiens) (P01375 whole entry, looked up): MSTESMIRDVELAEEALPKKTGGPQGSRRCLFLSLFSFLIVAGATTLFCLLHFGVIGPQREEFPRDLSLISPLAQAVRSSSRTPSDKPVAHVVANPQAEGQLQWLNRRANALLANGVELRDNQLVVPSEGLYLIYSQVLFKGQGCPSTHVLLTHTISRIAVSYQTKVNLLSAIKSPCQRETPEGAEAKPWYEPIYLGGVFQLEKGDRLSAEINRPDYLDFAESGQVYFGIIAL

With `C=CCC1=C(C)C(OC(=O)C2C(C=C(C)C)C2(C)C)CC1=O` (stereo not given), the activation in [1] is 0.269% and 0.976%.

In the case of `O=S(=O)(O)C(F)(F)C(F)(F)C(F)(F)C(F)(F)C(F)(F)C(F)(F)C(F)(F)C(F)(F)F`, the activation in assay [1] was 1.49% and 0.543%.

As for `O=C(O)COc1nc(Cl)c(Cl)cc1Cl`, in assay [1], the activation is 0.732%.

Regarding `COc1nn(CSP(=S)(OC)OC)c(=O)s1`, the activation in assay [1] was -1.09%.

On to `Nc1ccc(Cl)cc1`, for which, in assay [2], the result was inactive. Further, the activation in assay [1] is 0.816%. Moreover, in [3], the Potency result is “inactive”.

Consider `Cc1nc(-c2ccc(-c3ccc(C(=O)N4CCc5cc6c(cc54)C4(CCN(C)CC4)CO6)cc3)c(C)c2)no1`, for which the compound was classed as inactive in assay [4].

As for `C1=CCOCc2cc(ccc2OCCN2CCCC2)Nc2nccc(n2)-c2cccc(c2)OCC1`, in [5], the Potency is 43.4 nM (active).

As to `Nc1ccc(Cl)cc1N`, the Potency in assay [1] was 50.1 µM (active) and 39.8 µM (active). The max response in [6] is -5.6% and -0.828%. Besides, in [3], the Potency result is “inactive”.

On to `O=C(Oc1ccc([N+](=O)[O-])cc1)N1CCC(C(O)(c2ccc3c(c2)OCO3)c2ccc3c(c2)OCO3)CC1`, for which the Potency in assay [5] is 2440 nM (active). In addition, the result in assay [4] was inactive.

Regarding `CC1=NN=C(c2ccc(N)cc2)c2cc3c(cc2C1)OCO3`, the result in [7], in assay [8] and in assay [9] was inactive.

For the compound `NC1CCc2cc(O)c(O)cc2C1` (stereo not given), the result in [7], in assay [8] and in assay [9] was inactive.

Regarding `O=C(O)[C@@H]1CCN1`, the result in assay [7], in assay [8] and in assay [9] was inactive.

Regarding `CC(C)NC(C)Cc1ccc(I)cc1` (stereo not given), in [7], the outcome was “inactive; inhibitor; fitted 0.3013 uM”. The compound was called inactive in assay [8] and in assay [9].

Consider `CC1CC(C)C(=O)C(C(O)CC2CC(=O)NC(=O)C2)C1` (stereo not given), for which the Potency result in assay [5] was “inactive”. Further, in assay [4], the result was inactive.

For the compound `COCCOCCO`, the activation in assay [1] is -0.559% and 0.0587%. Also, the max response in assay [6] was -0.0911% and 0.363%.

Regarding `C[C@]12N[C@H](Cc3ccccc31)c1ccccc12`, in assay [7], the result was inactive.

Regarding `Clc1cnc(Oc2ccc(Oc3ncc(Cl)cc3Cl)cc2)c(Cl)c1`, the activation in [1] is 0.838%. For the same compound, the outcome in assay [7], in assay [8] and in assay [9] was inactive.

For `CC(=O)Nc1ccc(OC[C@](C)(O)C(=O)Nc2ccc([N+](=O)[O-])c(C(F)(F)F)c2)cc1`, in [5], the Potency result was “inactive”. For the same compound, the compound was called inactive in assay [4].

Turning to `c1cc(-c2cnn3cc(-c4ccc(OCCN5CCCCC5)cc4)cnc23)ccn1`, in assay [5], the Potency was 54.7 nM (active).

For `C=CCON=C(C[C@H]1O[C@@H]2O[C@]3(C)CC[C@@H]4[C@H](C)CC[C@@H]([C@H]1C)[C@@]24OO3)[C@H]1O[C@@H]2O[C@]3(C)CC[C@H]4[C@H](C)CC[C@@H]([C@@H]1C)[C@@]24OO3`, in [5], the Potency was 6880 nM (active). Besides, the outcome in assay [4] was inactive.

Take `O=C(O)CCCOc1ccc(Cl)cc1Cl`: the activation in assay [1] was 4.85%. Moreover, the max response in assay [6] was 5.21%.

For `CC(C)[C@]12O[C@H]1[C@@H]1O[C@]13[C@]1(O[C@H]1C[C@H]1C4=C(CC[C@@]13C)C(=O)OC4)[C@@H]2O`, the Potency result in [5] was “inactive”. In addition, in assay [4], the result was inactive.

`CCCN(CCC)c1c([N+](=O)[O-])cc(S(N)(=O)=O)cc1[N+](=O)[O-]`: the activation in assay [1] was -1.72%. Moreover, the max response in assay [6] is 9.4%.

Turning to `C/C=C(/C)C(=O)O[C@H]1C(C)=C2[C@H]([C@@H]1OC(=O)CCCCCCC)[C@@](C)(OC(C)=O)C[C@H](OC(=O)CCC)[C@@]1(O)[C@H]2OC(=O)[C@@]1(C)O`, the result in [7], in assay [8] and in assay [9] was inactive.

With `COC(=O)[C@@H](N)CCCN=C(N)N[N+](=O)[O-]`, the result in assay [7], in [8] and in assay [9] was inactive.

As to `Cc1nc2cnc3ccc(C#Cc4cccnc4)cc3c2n1-c1ccc(C(C)(C)C#N)cc1`, the Potency in assay [5] was 2180 nM (active).

Take `Brc1ccccc1-c1ccccc1`: the Potency entry in assay [3] was “inactive”.

Take `C[N+]1(C)C2CCC1CC(OC(=O)C(CO)c1ccccc1)C2` (stereo not given): the outcome in [7], in assay [8] and in [9] was inactive.

For the compound `Nc1cccc2c(N)cccc12`, the Potency in assay [1] was 25.1 µM (active). The Potency result in assay [3] was “inactive”.

In the case of `CC(C)Oc1cccnc1N(C)C1CCN(Cc2ccccc2)CC1`, the result in assay [7], in assay [8] and in assay [9] was inactive.

As to `CS(=O)(=O)c1ccc(C(=O)C2C(=O)CCCC2=O)c([N+](=O)[O-])c1`, the activation in [1] was 3.32%. In addition, the max response in assay [6] is -3.08%.

Consider `Nc1ccc(Sc2ccc(N)cc2)cc1`, for which the activation in assay [1] is 6.89% and 6.82%. In assay [3], the Potency result is “inactive”.

Consider `C[C@@H](N)Cc1cnc[nH]1`, for which the result in assay [7], in assay [8] and in assay [9] was inactive.

As to `C[N+]1(C)C2CC(OC(=O)[C@H](CO)c3ccccc3)CC1C1OC12` (stereo not given in full), the result in [7] was inactive.

Regarding `O=C(O)CC[N+](=O)[O-]`, the result in assay [7], in assay [8] and in [9] was inactive.

With `COc1ccc2c(c[n+](C)c3c4cc5c(cc4ccc23)OCO5)c1OC`, in assay [5], the Potency entry is “inactive”. In addition, the compound was called inactive in [4], in assay [7], in assay [8] and in [9].

In the case of `Cc1ccccc1-n1c(Cn2cnc3c(N)ncnc32)nc2cccc(C)c2c1=O`, the Potency entry in assay [5] is “inactive”. Besides, the outcome in [4] was inactive.

Turning to `CC(=O)[O][Hg][c]1ccccc1`, the activation in assay [1] was -9.33% and -11.2%. The Potency in assay [3] was 531 nM (active).

On to `CC(C)(O)C(=O)Nc1ccc([N+](=O)[O-])c(C(F)(F)F)c1`, for which, in [1], the activation was -1.15%. Moreover, the max response in assay [6] was -1.76%.

As for `CS(=N)(=O)CC[C@H](N)C(=O)O` (stereo not given in full), the result in [7], in [8] and in [9] was inactive.

`NC(=O)CN1CC(O)CC1=O` (stereo not given): the result in assay [7], in assay [8] and in assay [9] was inactive.

Turning to `Cc1c(C(=O)Nc2cccc(C(F)(F)F)c2)cc(-c2ccccc2)n1CCCN1CCOCC1`, the Potency result in [5] is “inactive”. Besides, the result in assay [4] was inactive.

On to `CCCN1CCO[C@@H]2c3cc(O)ccc3OC[C@H]21`, for which the result in [7], in assay [8] and in assay [9] was inactive.
